Test results taken from PubChem BioAssay AID1159580 (chemical genetic matrix, 2015).
The campaign covered roughly 5,500 compounds. About 2,000 (36%) were called active. Roughly 18% stayed inconclusive and do not appear here. Rule as the data show it: active = normalized growth mostly below about 0.91 (no sharp cut-off); inconclusive = no clear call, values can overlap the other calls; inactive = mostly above about 0.92. This is one part of the list.

Experiment: chemical genetic growth profiling, strain panel (AID 1159580);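 also: tested at 20 µM; growth read once vehicle control cultures reached saturation at 30 °C; 1 = growth at the plate median or of vehicle wells; lower values mean less growth of the strain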
Conditions: growth OD

Measured: normalized growth

CCCc1occc(=O)c1/C=C/O
inactive: S. cerevisiae deletion strains, locus YAL013W, strain DEP1, stronger effect = lower value 0.98 | S. cerevisiae deletion strains, locus YBR021W, strain FUR4, stronger effect = lower value 0.999 | S. cerevisiae deletion strains, locus YBR229C, strain ROT2, stronger effect = lower value 0.987 | S. cerevisiae deletion strains, locus YCL029C, strain bik1, stronger effect = lower value 0.97 | S. cerevisiae deletion strains, locus YDL035C, strain GPR1, stronger effect = lower value 0.981 | S. cerevisiae deletion strains, locus YDL074C, strain BRE1, stronger effect = lower value 1.01 | S. cerevisiae deletion strains, locus YDL101C, strain DUN1, stronger effect = lower value 0.982 | S. cerevisiae deletion strains, locus YDL134C, strain PPH21, stronger effect = lower value 0.939 | S. cerevisiae deletion strains, locus YDL185W, strain tfp1, stronger effect = lower value 0.97 | S. cerevisiae deletion strains, locus YDL192W, strain arf1, stronger effect = lower value 0.923 | S. cerevisiae deletion strains, locus YDR101C, strain arx1, stronger effect = lower value 0.943 | S. cerevisiae deletion strains, locus YDR150W, strain NUM1, stronger effect = lower value 0.983 | S. cerevisiae deletion strains, locus YDR162C, strain NBP2, stronger effect = lower value 0.927 | S. cerevisiae deletion strains, locus YDR318W, strain mcm21, stronger effect = lower value 0.942 | S. cerevisiae deletion strains, locus YDR388W, stronger effect = lower value 0.964 | S. cerevisiae deletion strains, locus YEL061C, strain CIN8, stronger effect = lower value 0.98 | S. cerevisiae deletion strains, locus YER110C, stronger effect = lower value 0.963 | S. cerevisiae deletion strains, locus YER155C, strain BEM2, stronger effect = lower value 0.967 | S. cerevisiae deletion strains, locus YER167W, strain BCK2, stronger effect = lower value 0.936 | S. cerevisiae deletion strains, locus YGL078C, strain dbp3, stronger effect = lower value 1 | S. cerevisiae deletion strains, locus YGL086W, strain mad1, stronger effect = lower value 0.979 | S. cerevisiae deletion strains, locus YGL248W, strain PDE1, stronger effect = lower value 0.949 | S. cerevisiae deletion strains, locus YGR078C, strain PAC10, stronger effect = lower value 0.964 | S. cerevisiae deletion strains, locus YGR135W, strain pre9, stronger effect = lower value 0.948 | S. cerevisiae deletion strains, locus YGR252W, strain gcn5, stronger effect = lower value 0.925 | S. cerevisiae deletion strains, locus YHR030C, strain SLT2, stronger effect = lower value 0.986 | S. cerevisiae deletion strains, locus YHR079C, strain IRE1 (second series), stronger effect = lower value 0.959 | S. cerevisiae deletion strains, locus YHR094C, strain hxt1, stronger effect = lower value 0.957 | S. cerevisiae deletion strains, locus YHR129C, strain ARP1, stronger effect = lower value 0.974 | S. cerevisiae deletion strains, locus YHR200W, strain rpn10, stronger effect = lower value 0.95 | S. cerevisiae deletion strains, locus YIL066C, strain RNR3, stronger effect = lower value 0.97 | S. cerevisiae deletion strains, locus YIL073C, strain SPO22, stronger effect = lower value 0.992 | S. cerevisiae deletion strains, locus YIL125W, strain kgd1, stronger effect = lower value 0.964 | S. cerevisiae deletion strains, locus YIR030C, strain dcg1, stronger effect = lower value 0.955 | S. cerevisiae deletion strains, locus YJL095W, strain BCK1, stronger effect = lower value 0.909 | S. cerevisiae deletion strains, locus YJL134W, strain LCB3, stronger effect = lower value 0.984 | S. cerevisiae deletion strains, locus YJL168C, strain set2, stronger effect = lower value 0.987 | S. cerevisiae deletion strains, locus YJL187C, strain SWE1 (second series), stronger effect = lower value 0.963 | S. cerevisiae deletion strains, locus YJR043C, strain POL32, stronger effect = lower value 0.943 | S. cerevisiae deletion strains, locus YJR075W, strain HOC1, stronger effect = lower value 0.945 | S. cerevisiae deletion strains, locus YKL009W, strain mrt4, stronger effect = lower value 1.02 | S. cerevisiae deletion strains, locus YKL068W, stronger effect = lower value 0.972 | S. cerevisiae deletion strains, locus YKL085W, strain MDH1 (second series), stronger effect = lower value 0.96 | S. cerevisiae deletion strains, locus YKL085W, strain MDH1, stronger effect = lower value 0.96 | S. cerevisiae deletion strains, locus YLR039C, strain RIC1, stronger effect = lower value 0.929 | S. cerevisiae deletion strains, locus YLR058C, strain SHM2, stronger effect = lower value 0.973 | S. cerevisiae deletion strains, locus YLR102C, strain apc9, stronger effect = lower value 0.966 | S. cerevisiae deletion strains, locus YLR262C, strain YPT6, stronger effect = lower value 0.922 | S. cerevisiae deletion strains, locus YLR268W, strain sec22, stronger effect = lower value 0.98 | S. cerevisiae deletion strains, locus YLR330W, strain CHS5, stronger effect = lower value 0.969 | S. cerevisiae deletion strains, locus YLR342W, strain FKS1 (second series), stronger effect = lower value 0.982 | S. cerevisiae deletion strains, locus YLR371W, strain rom2, stronger effect = lower value 0.964 | S. cerevisiae deletion strains, locus YLR418C, strain cdc73, stronger effect = lower value 0.872 | S. cerevisiae deletion strains, locus YML016C, strain PPZ1, stronger effect = lower value 0.97 | S. cerevisiae deletion strains, locus YML032C, strain rad52, stronger effect = lower value 0.925 | S. cerevisiae deletion strains, locus YML124C, strain tub3, stronger effect = lower value 0.954 | S. cerevisiae deletion strains, locus YMR078C, strain ctf18, stronger effect = lower value 0.931 | S. cerevisiae deletion strains, locus YMR223W, strain ubp8, stronger effect = lower value 0.969 | S. cerevisiae deletion strains, locus YMR263W, strain SAP30, stronger effect = lower value 0.975 | S. cerevisiae deletion strains, locus YMR307W, strain GAS1, stronger effect = lower value 0.94 | S. cerevisiae deletion strains, locus YNL067W, strain RPL9B, stronger effect = lower value 0.962 | S. cerevisiae deletion strains, locus YNL233W, strain BNI4, stronger effect = lower value 0.962 | S. cerevisiae deletion strains, locus YNL250W, strain rad50, stronger effect = lower value 0.975 | S. cerevisiae deletion strains, locus YNL271C, strain bni1, stronger effect = lower value 0.972 | S. cerevisiae deletion strains, locus YNL298W, strain CLA4, stronger effect = lower value 0.976 | S. cerevisiae deletion strains, locus YNL307C, strain MCK1, stronger effect = lower value 0.956 | S. cerevisiae deletion strains, locus YNL322C, strain KRE1, stronger effect = lower value 0.986 | S. cerevisiae deletion strains, locus YNR052C, strain pop2, stronger effect = lower value 0.993 | S. cerevisiae deletion strains, locus YOL006C, strain TOP1, stronger effect = lower value 0.854 | S. cerevisiae deletion strains, locus YOL012C, strain htz1 1.14 | S. cerevisiae deletion strains, locus YOL147C, strain pex11, stronger effect = lower value 0.983 | S. cerevisiae deletion strains, locus YOR061W, strain CKA2, stronger effect = lower value 0.998 | S. cerevisiae deletion strains, locus YOR069W, strain VPS5, stronger effect = lower value 0.974 | S. cerevisiae deletion strains, locus YOR136W, strain idh2, stronger effect = lower value 0.985 | S. cerevisiae deletion strains, locus YOR144C, strain elg1, stronger effect = lower value 0.962 | S. cerevisiae deletion strains, locus YOR184W, strain ser1, stronger effect = lower value 0.922 | S. cerevisiae deletion strains, locus YOR316C, strain cot1, stronger effect = lower value 0.964 | S. cerevisiae deletion strains, locus YPL241C, strain CIN2, stronger effect = lower value 0.979 | S. cerevisiae deletion strains, locus YPR119W, strain clb2, stronger effect = lower value 0.964 | S. cerevisiae deletion strains, locus YPR141C, strain kar3, stronger effect = lower value 0.946 | S. cerevisiae deletion strains, locus YPR163C, strain tif3, stronger effect = lower value 0.986 | S. cerevisiae deletion strains, locus YPR167C, strain met16, stronger effect = lower value 0.958 | S. cerevisiae deletion strains, strain wtn01, stronger effect = lower value 0.995 | S. cerevisiae strains, strain wild type, stronger effect = lower value 0.968
active: S. cerevisiae deletion strains, locus YDR502C, strain sam2, stronger effect = lower value 0.913 | S. cerevisiae deletion strains, locus YKR001C, strain vps1, stronger effect = lower value 0.85
